PubChem BioAssay AID1347076 (National Center for Advancing Translational Sciences (NCATS), 2019)
In all, about 400,000 compounds went through this assay and about 13,000 (3.2%) were called active. About 18% were inconclusive and are not listed. Many of the other results were omitted from the sample, so actives are more common in it than they were. Unmarked numbers belong to inactive results. Calls come from the whole dose curve; as a rule, active = well fitted cell-killing curve with a large enough effect; inconclusive = small, poorly fitted or top-dose-only effect, or effect the other way; inactive = flat fitted curve, though single readings scatter.

experiment: qHTS assay for MDR1-selective chemotherapeutics: Primary screen using the drug-selected MDR subline cells KB-V1; conditions: KB-V1 MDR cells viability, CellTiter-Glo, 72 h; series mostly up to 46.1 µM; activity change, negative = cytotoxicity: at the top concentration; note: nearly all actives have a fitted effect of over 60% in size
Outline: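 KB-V1 cells (P-gp-expressing MDR subline of KB-3-1) in phenol-red-free DMEM with 10% FBS were exposed to library compounds over a concentration series for 72 h at 37 degrees C. Viability read by CellTiter-Glo luminescence; concentration-effect curves fitted after normalization.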
% is set by controls: 0 for no effect and ±100 for the full control effect; potency is the fitted concentration of half-maximal effect.

| Structure (SMILES) | activity change, negative = cytotoxicity | Potency |
| --- | --- | --- |
| CCOC(=O)c1c(-c2ccc(-c3ccccc3)cc2)csc1NC(=O)CCC(=O)O | 23% |  |
| Cc1cccc(CC(=O)Nc2c3c(nn2-c2cccc(Cl)c2)CS(=O)C3)c1 (centres undefined) |  | 20.6 µM (active) |
| O=C(c1ccccc1)N1N=C(c2ccccc2O)CC1c1ccc(Br)cc1 (centres undefined) | 2.17% |  |
| CCCn1nc(NC(=O)C(C)C)c2cc3cc(OC)ccc3nc21 | 2% |  |
| Fc1ccccc1COc1ccccc1CNCc1ccncc1 |  | 6.51 µM (active) |
| CSc1ccc(CN2CCC2(C)C(=O)NCc2ccccc2Br)cc1 (centres undefined) | -11.6% |  |
| CCC(=O)N1CCc2cc(Br)cc(S(=O)(=O)CCC(=O)NCCc3ccc(OC)c(OC)c3)c21 | 0% |  |
| C[C@@H]1CN([C@H](C)CO)S(=O)(=O)c2ccc(C#C[C@@H](C)O)cc2O[C@@H]1CN(C)Cc1ccc(-c2ccccc2)cc1 | -1.21% |  |
| CCc1nc2c(OCc3ccc(C(=O)OC)cc3)cccn2c1N(C)C(=O)C(C)C | 0.64% |  |
| O=C(Nc1ccccc1C(=O)N1CCCCCC1)c1ccccc1Cl | -6.29% |  |
| COCOCCn1cc(CN2CCS(=O)(=O)N(Cc3ccc(-c4ccccc4)cc3)C(CC(C)C)C2=O)nn1 (centres undefined) | -17.5% |  |
| CCOC(=O)C1(CCOc2ccccc2)CCN(Cc2cc(OC)c(O)cc2Cl)CC1 | -24.4% |  |
| COc1cc2nc(C#Cc3nc4cc(OC)c(OC)cc4[nH]3)[nH]c2cc1OC | 4.7% |  |
| COc1cc(Cn2c3ccc(NC(=O)CC(C)c4ccccc4)cc3c(=O)n2C)ccc1F (centres undefined) | -18.4% |  |
| Cc1ccc(S(=O)(=O)N(C)CC(=O)NCC(c2ccc(F)cc2)N2CCOCC2)cc1 (centres undefined) | -1.34% |  |
| COc1ccc(C(=O)Nc2nc(-c3ccc(OC)cc3)c(-c3ccc([N+](=O)[O-])cc3)s2)cc1 | -2.17% |  |
| COc1cc2nnn(-c3ccncc3)c2cc1OC | -1.5% |  |
| Cc1ccc(CCNC(=O)CN2C(=O)CSc3ccc(S(=O)(=O)N4CCOCC4)cc32)cc1 | 15.4% |  |
| OC[C@@H]1CN(Cc2ccc(F)cc2)C[C@H](n2cnc3c(NC4CCCC4)ncnc32)O1 | 0.456% |  |
| O=C(Nc1ccccc1F)c1ccc(Cn2cc(Br)cn2)cc1 | 0.173% |  |
| CN1CCN(c2ccc([N+](=O)[O-])c(Sc3nc4ccccc4[nH]3)c2)CC1 |  | 14.6 µM (active) |
| COc1ccc(C/C(N)=N/OC(=O)c2ccco2)cc1OC | -7.55% |  |

| Structure (SMILES) | activity change, negative = cytotoxicity | Potency |
| --- | --- | --- |
| O=C(OCc1ccc(-c2ccccc2)cc1)c1cccc(O)c1 | -18% |  |
| O=C(COC(=O)c1ccccc1Br)Nc1nnc(-c2ccccc2)o1 | -26.5% |  |
| Cc1ccc(O)c(CNc2nc3ccccc3n2C)c1 |  | 16.4 µM (active) |
| Clc1ccc(-c2cccc3nccn23)cc1 | -9.65% |  |
| CCCNC(=O)C1(C)CCCN(C(=O)c2oc3ccccc3c2C)C1 (centres undefined) | 2.13% |  |
| CCc1nc2ccc(C(=O)N3CCN(c4cc(Cl)ccc4C)CC3)cc2nc1CC | 0% |  |
| CCCCCNC(=O)c1cccnc1SCC(=O)Nc1ccccc1OC |  | 6.51 µM (active) |
| COCCNC(=O)c1cc2c(Br)ccc(Br)c2nc1N | 0% |  |
| Cc1ccc(S(=O)(=O)N[C@H](CO)C(C)C)cc1 | -2.47% |  |
| CC(C)OCCCn1c(SCC(=O)c2ccccc2)nc2c(sc3ccccc32)c1=O | -4.17% |  |
| CS(=O)(=O)N1CCCCC1c1cc(C(=O)NCc2ccccc2)no1 (centres undefined) | -1.31% |  |
| CCS(=O)(=O)c1ccc2oc(SCC(=O)N3c4ccccc4CC3C)nc2c1 (centres undefined) |  | 5.17 µM (active) |
| O=S1(=O)CC(N2CCN(CCO)CC2)CN1Cc1cn(Cc2ccc(Cl)cc2)nn1 (centres undefined) | -0.0484% |  |
| COc1ccc(NS(=O)(=O)c2cc(C(=O)Nc3ccccc3C(=O)O)ccc2C)cc1 | 17% |  |
| Cc1cccc(C(=O)N[C@H](C(=O)NCc2cccs2)C(C)C)c1 |  | 9.2 µM (active) |
| CCCNC(=O)c1ccccc1NC(=O)CSCc1ccc(OC)cc1 | -14.4% |  |
| Cc1ccccc1NC(=O)Cn1c(=O)n(CC2CCC(C(=O)NCCc3ccccc3)CC2)c(=O)c2ccccc21 (centres undefined) | -5.31% |  |
| Nc1nc2c(ncn2[C@@H]2O[C@H](CNCc3ccc(OCCCN4CCOCC4)cc3)[C@@H](O)[C@H]2O)c(=O)[nH]1 | 6.4% |  |
| CCCCN1C[C@H](c2ccc(Br)cc2)[C@@H](CC(=O)Nc2ccc(Br)cc2)C1=O | -4.39% |  |
| COCCN(CCOC)S(=O)(=O)c1ccc(/C(O)=C(\C#N)c2nc3ccccc3[nH]2)cc1 | -17.6% |  |
| O=C(CN1c2ccccc2S(=O)(=O)c2ccccc21)Nc1cccc(C(F)(F)F)c1 | -7.05% |  |
| CC1CCCN(CC(=O)Nc2cc(Cl)ccc2Oc2ccccc2)C1 (centres undefined) | 2.14% |  |

| Structure (SMILES) | activity change, negative = cytotoxicity | Potency |
| --- | --- | --- |
| CCCCc1ccc(S(=O)(=O)NC(=O)C2(C)CCN2C(=O)c2ccccc2)cc1 (centres undefined) | -1.95% |  |
| CCn1c(=N)n(CC(=O)c2cccc(OC)c2)c2ccccc21 |  | 8.2 µM (active) |
| Cc1ccc2[nH]c(=O)c(CN(CC3COCCO3)C(=O)Nc3ccccc3C)cc2c1 (centres undefined) | -18.7% |  |
| Cc1ccc(-c2noc(CSc3nnc(-c4ccccc4)n3C)n2)cc1 | -10.1% |  |
| CC(=O)NC1=NN(C(C)=O)C(C)(c2ccc(Cl)s2)S1 (centres undefined) |  | 5.8 µM (active) |
| O=C(CSc1nc(C2CC2)nc2ccccc12)Nc1ccc2c(c1)OCCO2 |  | 14.6 µM (active) |
| Cc1c(Cl)cnc(NC(=O)COC(=O)c2ccc(S(=O)(=O)NCc3ccco3)cc2)c1Cl | -7.05% |  |
| CC(=O)c1cccc(NC(=O)[C@@H](NC(N)=O)C(C)C)c1 | 0% |  |
| COc1ccc(OC)c(-n2nnc3c(sc4nc(C)c(Br)c(C)c43)c2=O)c1 | 0.722% |  |
| CCc1nc2ccc(C(=O)Nc3ccc(OC)c(OC)c3)cn2c1N(C)C(=O)c1cccc(OC)c1 | 3.04% |  |
| O=C(c1cc(C2CCCCN2S(=O)(=O)c2ccccc2)on1)N1CCOCC1 (centres undefined) | 4.3% |  |
| CCCn1nc(NS(=O)(=O)c2ccccc2)c2cc3cc(C)ccc3nc21 |  | 14.6 µM (active) |
| CCc1c(-c2ccc(F)cc2)ncn1Cc1cccc(-c2ccccc2)c1 |  | 23.1 µM (active) |
| O=C1c2ccccc2C(=O)N1CCC#Cc1ccc2cc(C3(O)CCCCC3)oc(=O)c2c1 | 4.63% |  |
| O=C(NC1CCCCC1)C(c1cc2ccccc2o1)n1c(=O)c(-c2ccco2)nc2ccccc21 (centres undefined) | 0.699% |  |
| NC(=O)Cc1nc2scc(-c3ccc(Cl)cc3)c2c(=O)[nH]1 | 34.2% |  |
| C=CCN1CCN(c2ccncc2S(=O)(=O)N2CCN(C)CC2)CC1 | -1.22% |  |
| O=C(CN(c1ccccc1)S(=O)(=O)c1ccc(Cl)cc1)Nc1ccccc1C(=O)N1CCCC1 |  | 5.8 µM (active) |
| COc1ccccc1N(CC(=O)Nc1ccccc1C(=O)N1CCCC1)S(C)(=O)=O | -2.86% |  |
| Brc1ccccc1/C=N/Nc1nc2ccccc2o1 | 16.2% |  |
